In PubChem BioAssay AID584 (National Center for Advancing Translational Sciences (NCATS), 2007):
The campaign covered roughly 71,000 compounds. About 65 (0.09%) were called active. Calls follow the shape of the dose curve; as a rule, active = well fitted curve in the direction sought with a large enough effect; inconclusive = small, poorly fitted or top-dose-only effect; inactive = flat fitted curve, though single readings scatter. Shown is part of a subset that was picked to be rich in actives.

target: Beta-lactamase (Escherichia coli (strain K12)) (UniProt P00811); assay: Promiscuous and Specific Inhibitors of AmpC Beta-Lactamase (assay with detergent); conditions: purified AmpC, nitrocefin hydrolysis with detergent; series mostly up to 28.7 µM; activity change, negative = inhibition: at the top concentration
Sequence (P00811 whole entry, looked up): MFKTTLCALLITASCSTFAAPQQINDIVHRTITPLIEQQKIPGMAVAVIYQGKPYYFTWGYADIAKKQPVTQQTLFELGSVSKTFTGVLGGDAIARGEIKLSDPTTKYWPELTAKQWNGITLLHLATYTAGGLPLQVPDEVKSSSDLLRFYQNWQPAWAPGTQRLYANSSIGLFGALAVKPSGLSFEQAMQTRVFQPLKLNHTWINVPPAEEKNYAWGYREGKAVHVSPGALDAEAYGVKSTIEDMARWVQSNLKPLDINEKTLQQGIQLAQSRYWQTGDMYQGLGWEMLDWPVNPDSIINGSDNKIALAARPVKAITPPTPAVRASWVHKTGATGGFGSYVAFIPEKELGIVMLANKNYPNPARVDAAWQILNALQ
Protocol: NIH Molecular Libraries Screening Centers Network [MLSCN]
NIH Chemical Genomics Center [NCGC]
PI Name: Shoichet, Brian K.
This aggregation profiling approach exploits the sensitivity of aggregate formation to detergent. Inhibition of b-lactamase is measured in the presence and absence of 0.01% Triton X-100. This particular assay had the prescence of 0.01% Triton X-100. See Pubchem assay "Promiscuous and Specific Inhibitors of AmpC Beta-Lactamase (assay without detergent)" for related screen. Compounds that inhibit only in the absence of detergent are considered likely promiscuous aggregators.
A screen of 1,030 compounds was performed in Brian Shoichet's lab in 96-well format. AmpC activity was measured by following the absorbance at 480 nm. Nitrocefin is a chromogenic substrate: while nitrocefin is yellow (lmax 390 nm), the product of its hydrolysis is red (lmax 486 nm, 17,000 M-1). AmpC beta lactamase was provided by Brian Shoichet and Brian Feng, UCSF.
NCGC Assay Protocol Summary:
20 mM phosphate buffer, pH 7.0
Triton X-100: No Detergent screen: 0.0001%, Detergent screen: 0.01%.
Buffer in columns 3 and 4 as negative control (no enzyme).
5.3 nM AmpC in columns 1, 2, 5-48. Titration of UCSF compound 9 control (from 10 mM, then 1:2) pin-transferred to column 2. Column 1 is neutral (100% activity).
Six uL of reagents were dispensed to 1536-well Greiner black clear bottom plates. Compounds and controls (23 nL) were transferred via Kalypsys PinTool. The plates were incubated for 15 min at room temperature, and then 2 uL of 800 uM solution of nitrocefin was added to start the reaction. The plates were immediately transferred to and read every 20 seconds for 4 min on ViewLux (Perkin-Elmer) High-throughput CCD imager using 480 nm absorbance protocol. During dispense, reagent bottles were kept submerged into 4 deg C water bath.
Keywords: NIH Roadmap, MLSCN, MLI, MLSMR, qHTS, NCGC, AmpC Beta-Lactamase, Aggregation
% is scaled to controls: 0 for no effect and ±100 for the full control effect; potency is read from the fitted curve at half-maximal effect.

| SMILES | Potency | activity change, negative = inhibition |
| --- | --- | --- |
| O=C1c2oc3ccc(Br)cc3c(=O)c2C(c2cccc(F)c2)N1CCO (stereo not given) |  | -4.42% (inactive) |
| CC(=O)Oc1cccc(N2C(=O)CC(Nc3ccc(N4CCOCC4)cc3)C2=O)c1 (stereo not given) |  | -7.46% (inactive) |
| Cc1ccc(Oc2ccc(N)cc2)cc1 |  | -6.72% (inactive) |
| CCCCc1nc2ccccc2c(NC(=O)CN2CCN(C)CC2)c1CCC |  | -6.24% (inactive) |
| Cc1ccccc1C(=O)NCCN=C1NS(=O)(=O)c2ccccc21 |  | 7.01% (inactive) |
| CC(C)(O/N=C(\C(=O)N[C@@H]1C(=O)N2C(C(=O)[O-])=C(C[n+]3ccccc3)CS[C@@H]12)c1csc(N)n1)C(=O)O | 3.98 µM (active) |  |
| COc1ccccc1-c1nnc(SCC(=O)Nc2cc(C)on2)o1 |  | -4.26% (inactive) |
| CCNS(=O)(=O)c1ccc(NC(=O)Nc2cccc(C(F)(F)F)c2)cc1 |  | 19.8% (inactive) |
| CCOC(=O)c1cc(-c2nnc(-c3cc(OC)c(OC)c(OC)c3)o2)c(C)nc1C |  | 3.14% (inactive) |
| O=C(Nc1ccccc1)N(Cc1cccnc1)Cc1ccco1 |  | -3.39% (inactive) |
| CC(C)c1ccc(NS(=O)(=O)c2cn(C)c(=O)n(C)c2=O)cc1 |  | 9.52% (inactive) |
| Cc1cccc(C)c1NC(=O)N1CC=C(n2c(=O)[nH]c3ccccc32)CC1 |  | -0.392% (inactive) |
| Cc1cccc2cc(CN(Cc3nnnn3Cc3ccccc3)C3CCCC3)c(=O)[nH]c12 |  | 30.9% (inactive) |
| O=C(NCC1CCCO1)C(C(=O)c1ccccc1)n1cc(Cl)ccc1=O (stereo not given) |  | 7.55% (inactive) |
| CCCCOc1ccc(C(=O)NCc2ccco2)cc1 |  | 8.19% (inactive) |
| NC(=O)c1ccc(OC[C@H](O)CN2CC=C(c3ccc(F)cc3)CC2)cc1 |  | -3.1% (inactive) |
| COc1ccc2occ(C(=O)c3ccc(N=C(C)N(C)C)cc3)c2c1 |  | -1.09% (inactive) |
| O=C(C1CCC(C(=O)N2CCCC2)CC1)N1CCCC1 (stereo not given) |  | -2.96% (inactive) |
| O=C(CCn1c(=O)oc2ccccc21)Nc1ccon1 |  | 2.22% (inactive) |
| O=C(Nc1ccccc1)N[C@H]1C[C@H](C(=O)O)Nc2cc(Cl)cc(Cl)c21 |  | -2.4% (inactive) |
| COc1ccc2oc(=O)c(C(=O)O)cc2c1 |  | -3.06% (inactive) |
| C[C@@H](C(=O)Nc1ccc2ccccc2c1)[C@@H]1C[C@@]1(C)[C@@H](NC(=O)c1cccnc1)c1ccccc1 |  | -2.3% (inactive) |
| COc1ccc(S(=O)(=O)N2CCCC(C(=O)N3CCN(C)CC3)C2)cc1C (stereo not given) |  | 0.3% (inactive) |
| CCOC(=O)C1CCN(C(=O)C2CCN(S(=O)(=O)N3CCCC3)CC2)CC1 |  | -0.132% (inactive) |
| COC(=O)c1ccc(S(=O)(=O)c2ccc(C(=O)OC)s2)s1 |  | -1.11% (inactive) |
| COc1ccccc1CNc1ncnc2ccc(-c3c(C)noc3C)cc12 |  | 10.9% (inactive) |
| Cc1ccn2cc(-c3nonc3C)cc2c1 |  | 13.7% (inactive) |
| N#Cc1ccccc1-c1ccc2ncnc(NCc3cccnc3)c2c1 |  | 0.3% (inactive) |
| CC(=O)N1CCc2cc(S(=O)(=O)Nc3ccccc3N3CCN(C)CC3)ccc21 |  | 11.9% (inactive) |
| CCOc1cc2[nH]c(=S)n(CCCN3CCCC3=O)c(=O)c2cc1OCC |  | -1.69% (inactive) |
